# What was measured:
# Experiment in all cases: DAPPL (digital affinity profiling via proximity ligation, sequencing); 10 mM Tris-HCl pH 7.5, 50 mM NaCl, 1 mM DTT, 4% glycerol, room temperature, 30 min; GST-TFs on glutathione beads, 16-mer random dsDNA library, 0.1% formaldehyde crosslink after washing; high values mean tight binding
# Conditions in all cases: protein: recombinant; tags: N-terminal GST; dsDNA, one strand shown
# [1] = biological target: T1, FLI1 (Homo sapiens, UniProt Q01543 1-452)
# T1 sequence: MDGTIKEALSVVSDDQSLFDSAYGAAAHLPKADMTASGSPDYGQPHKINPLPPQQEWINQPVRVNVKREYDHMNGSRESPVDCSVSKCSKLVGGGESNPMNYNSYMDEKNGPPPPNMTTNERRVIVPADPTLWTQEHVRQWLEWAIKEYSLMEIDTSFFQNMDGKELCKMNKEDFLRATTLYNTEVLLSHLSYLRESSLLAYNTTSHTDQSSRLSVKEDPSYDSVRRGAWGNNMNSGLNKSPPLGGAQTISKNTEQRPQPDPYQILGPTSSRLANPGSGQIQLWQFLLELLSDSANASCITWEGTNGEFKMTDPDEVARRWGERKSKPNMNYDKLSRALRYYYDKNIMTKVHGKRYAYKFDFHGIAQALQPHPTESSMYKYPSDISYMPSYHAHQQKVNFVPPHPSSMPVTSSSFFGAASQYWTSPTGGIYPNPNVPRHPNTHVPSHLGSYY
# Method in brief: (§1)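 The binding signal reported is, for every hexamer, its read frequency for a factor over its read frequency for the tag-only sample. Reads came from pools of yeast-expressed, GST-fused human transcription factors on glutathione beads, barcoded with DNA and mixed with that sample, which were incubated with 200 nmole of a random double-stranded 16-mer DNA library in Tris/NaCl/DTT/glycerol buffer at room temperature for 30 min. After washing, the pools were crosslinked with 0.1% formaldehyde, proximity-ligated with BsaI/T4 ligase for 1 h at 37 °C, PCR-amplified and sequenced on an Illumina NextSeq500.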
# [2] = biological target: T2, ELK1 (Homo sapiens, UniProt P19419 1-428)
# T2 sequence: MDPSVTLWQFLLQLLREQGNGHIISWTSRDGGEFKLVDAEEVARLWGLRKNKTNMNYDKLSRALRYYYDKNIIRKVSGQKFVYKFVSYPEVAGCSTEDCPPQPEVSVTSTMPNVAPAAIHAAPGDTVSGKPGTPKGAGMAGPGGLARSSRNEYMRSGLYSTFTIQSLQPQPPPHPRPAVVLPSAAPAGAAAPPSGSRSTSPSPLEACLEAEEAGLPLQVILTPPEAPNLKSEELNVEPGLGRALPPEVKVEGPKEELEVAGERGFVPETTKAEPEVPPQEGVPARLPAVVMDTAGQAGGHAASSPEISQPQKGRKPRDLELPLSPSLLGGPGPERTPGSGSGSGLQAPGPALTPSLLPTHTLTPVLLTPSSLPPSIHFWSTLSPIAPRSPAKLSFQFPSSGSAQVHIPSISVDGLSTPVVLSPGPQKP
# Method in brief: as §1
# [3] = biological target: T3, GABPA (Homo sapiens, UniProt Q06546 1-454)
# T3 sequence: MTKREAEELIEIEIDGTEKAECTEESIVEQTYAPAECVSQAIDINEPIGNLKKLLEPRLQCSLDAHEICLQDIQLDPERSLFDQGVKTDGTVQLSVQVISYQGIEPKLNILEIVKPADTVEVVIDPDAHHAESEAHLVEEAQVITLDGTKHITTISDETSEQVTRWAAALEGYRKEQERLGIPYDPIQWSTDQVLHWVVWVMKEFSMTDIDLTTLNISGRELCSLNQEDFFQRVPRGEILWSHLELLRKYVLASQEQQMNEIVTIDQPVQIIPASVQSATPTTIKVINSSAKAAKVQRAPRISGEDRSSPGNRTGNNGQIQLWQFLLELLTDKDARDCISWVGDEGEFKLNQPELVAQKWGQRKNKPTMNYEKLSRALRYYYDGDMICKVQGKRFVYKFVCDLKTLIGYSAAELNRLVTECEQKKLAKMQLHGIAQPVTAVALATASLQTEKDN
# Method in brief: as §1
# [4] = biological target: T4, ERG (Homo sapiens, UniProt P11308 1-479)
# T4 sequence: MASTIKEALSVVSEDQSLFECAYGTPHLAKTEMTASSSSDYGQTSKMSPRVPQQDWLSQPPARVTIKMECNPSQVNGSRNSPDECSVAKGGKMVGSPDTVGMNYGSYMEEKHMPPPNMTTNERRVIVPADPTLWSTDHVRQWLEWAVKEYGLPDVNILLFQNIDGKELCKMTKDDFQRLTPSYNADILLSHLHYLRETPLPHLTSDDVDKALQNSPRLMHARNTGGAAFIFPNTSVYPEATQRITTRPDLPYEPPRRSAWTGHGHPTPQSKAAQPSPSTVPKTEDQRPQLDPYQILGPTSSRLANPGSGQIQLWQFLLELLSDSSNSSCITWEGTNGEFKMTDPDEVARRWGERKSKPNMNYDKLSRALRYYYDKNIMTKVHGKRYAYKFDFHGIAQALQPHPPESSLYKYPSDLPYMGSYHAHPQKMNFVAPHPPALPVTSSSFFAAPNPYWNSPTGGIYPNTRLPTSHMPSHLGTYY
# Method in brief: as §1
# [5] = biological target: ELF1 (Homo sapiens, UniProt P32519 1-619)
# Method in brief: as §1
# [6] = biological target: SPI1 (Homo sapiens, UniProt P17947 1-270)
# Method in brief: as §1
# [7] = biological target: SPIB (Homo sapiens, UniProt Q01892 1-262)
# Method in brief: as §1
# [8] = biological target: T5, ELK3 (Homo sapiens, UniProt P41970 1-407)
# T5 sequence: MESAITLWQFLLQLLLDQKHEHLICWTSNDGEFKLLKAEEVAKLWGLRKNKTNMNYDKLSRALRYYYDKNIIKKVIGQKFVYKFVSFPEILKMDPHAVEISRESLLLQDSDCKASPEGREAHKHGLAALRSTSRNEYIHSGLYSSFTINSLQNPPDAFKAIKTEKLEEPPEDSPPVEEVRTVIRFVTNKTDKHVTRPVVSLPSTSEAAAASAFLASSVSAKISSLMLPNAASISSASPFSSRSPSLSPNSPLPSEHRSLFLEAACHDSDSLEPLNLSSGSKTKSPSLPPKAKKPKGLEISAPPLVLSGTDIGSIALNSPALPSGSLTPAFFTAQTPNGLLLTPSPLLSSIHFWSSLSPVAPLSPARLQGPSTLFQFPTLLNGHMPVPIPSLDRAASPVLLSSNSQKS
# Method in brief: as §1
# [9] = biological target: T6, EHF (Homo sapiens, UniProt Q9NZC4 1-300)
# T6 sequence: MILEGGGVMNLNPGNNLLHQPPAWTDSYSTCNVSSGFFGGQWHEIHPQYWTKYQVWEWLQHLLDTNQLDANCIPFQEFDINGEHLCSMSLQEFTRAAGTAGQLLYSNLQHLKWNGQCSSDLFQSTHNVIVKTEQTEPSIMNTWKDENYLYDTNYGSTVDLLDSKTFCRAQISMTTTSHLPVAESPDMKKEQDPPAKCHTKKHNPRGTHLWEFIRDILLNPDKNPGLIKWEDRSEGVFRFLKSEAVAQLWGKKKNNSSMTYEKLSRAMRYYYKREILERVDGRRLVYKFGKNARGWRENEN
# Method in brief: as §1
# Sequence of SPIB (Q01892 whole entry): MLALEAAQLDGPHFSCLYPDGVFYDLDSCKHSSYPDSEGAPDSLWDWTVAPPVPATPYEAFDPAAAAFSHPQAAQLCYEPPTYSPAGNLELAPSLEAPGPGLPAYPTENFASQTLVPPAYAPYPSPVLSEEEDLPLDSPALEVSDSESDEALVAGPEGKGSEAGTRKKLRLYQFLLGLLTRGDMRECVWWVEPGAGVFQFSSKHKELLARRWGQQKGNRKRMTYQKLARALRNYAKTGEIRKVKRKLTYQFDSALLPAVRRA
# Sequence of ELF1 (P32519 whole entry): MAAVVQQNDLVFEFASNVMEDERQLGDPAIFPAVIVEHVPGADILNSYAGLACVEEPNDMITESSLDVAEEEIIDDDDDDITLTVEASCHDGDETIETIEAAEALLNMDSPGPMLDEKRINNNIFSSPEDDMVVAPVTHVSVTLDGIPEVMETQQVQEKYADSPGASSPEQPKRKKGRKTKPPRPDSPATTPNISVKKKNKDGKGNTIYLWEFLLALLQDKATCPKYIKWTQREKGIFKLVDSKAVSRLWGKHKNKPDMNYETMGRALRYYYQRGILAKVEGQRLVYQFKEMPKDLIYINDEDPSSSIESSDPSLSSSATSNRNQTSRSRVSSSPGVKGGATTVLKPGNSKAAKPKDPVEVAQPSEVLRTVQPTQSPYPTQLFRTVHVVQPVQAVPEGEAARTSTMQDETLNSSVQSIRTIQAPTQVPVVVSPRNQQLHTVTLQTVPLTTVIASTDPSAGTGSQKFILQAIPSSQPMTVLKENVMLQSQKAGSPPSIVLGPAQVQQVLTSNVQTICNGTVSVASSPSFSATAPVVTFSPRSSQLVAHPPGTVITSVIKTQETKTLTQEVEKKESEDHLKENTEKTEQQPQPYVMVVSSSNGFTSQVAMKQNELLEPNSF
sequence,measurement,setting,value
TGTGGA,binding signal,[1],"1.08 fold enrichment (6-mer frequency, TF over GST control)"
same,binding signal,[2],"1.01 fold enrichment (6-mer frequency, TF over GST control)"
same,binding signal,[3],"1.06 fold enrichment (6-mer frequency, TF over GST control)"
same,binding signal,[4],"1.16 fold enrichment (6-mer frequency, TF over GST control)"
same,binding signal,[5],"1.11 fold enrichment (6-mer frequency, TF over GST control)"
same,binding signal,[6],"1.09 fold enrichment (6-mer frequency, TF over GST control)"
same,binding signal,[7],"1.1 fold enrichment (6-mer frequency, TF over GST control)"
same,binding signal,[8],"1.04 fold enrichment (6-mer frequency, TF over GST control)"
CCTGTG,binding signal,[1],"1.06 fold enrichment (6-mer frequency, TF over GST control)"
same,binding signal,[2],"1.24 fold enrichment (6-mer frequency, TF over GST control)"
same,binding signal,[3],"1.08 fold enrichment (6-mer frequency, TF over GST control)"
same,binding signal,[4],"1.21 fold enrichment (6-mer frequency, TF over GST control)"
same,binding signal,[5],"1.11 fold enrichment (6-mer frequency, TF over GST control)"
same,binding signal,[6],"1.04 fold enrichment (6-mer frequency, TF over GST control)"
same,binding signal,[7],"1.18 fold enrichment (6-mer frequency, TF over GST control)"
same,binding signal,[8],"1.01 fold enrichment (6-mer frequency, TF over GST control)"
TTGCAG,binding signal,[1],"1.12 fold enrichment (6-mer frequency, TF over GST control)"
same,binding signal,[2],"1.19 fold enrichment (6-mer frequency, TF over GST control)"
same,binding signal,[3],"1.15 fold enrichment (6-mer frequency, TF over GST control)"
same,binding signal,[4],"1.15 fold enrichment (6-mer frequency, TF over GST control)"
same,binding signal,[5],"1.16 fold enrichment (6-mer frequency, TF over GST control)"
same,binding signal,[6],"1.08 fold enrichment (6-mer frequency, TF over GST control)"
same,binding signal,[7],"1.16 fold enrichment (6-mer frequency, TF over GST control)"
same,binding signal,[8],"1.24 fold enrichment (6-mer frequency, TF over GST control)"
GGCATT,binding signal,[1],"1.08 fold enrichment (6-mer frequency, TF over GST control)"
same,binding signal,[2],"1.05 fold enrichment (6-mer frequency, TF over GST control)"
same,binding signal,[3],"1.04 fold enrichment (6-mer frequency, TF over GST control)"
same,binding signal,[4],"1.04 fold enrichment (6-mer frequency, TF over GST control)"
same,binding signal,[9],"1.01 fold enrichment (6-mer frequency, TF over GST control)"
same,binding signal,[6],"1.05 fold enrichment (6-mer frequency, TF over GST control)"
same,binding signal,[8],"1.14 fold enrichment (6-mer frequency, TF over GST control)"

# Reference: paper PMC7862700, “An all-to-all approach to the identification of sequence-specific readers for epigenetic DNA modifications on cytosine”
